The text below walks through data of PubChem BioAssay AID602333 (Sanford-Burnham Center for Chemical Genomics, 2012).

In all, about 1,900 compounds went through this assay and about 240 (13%) were called active. The entries come from a sample that favours actives as a whole. Values without a mark were called inactive.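 How the source made its calls: active means mean inhibition at least 40% at 20 µM, or signal 3 deviations below plate average, so some actives read negative; inactive means the rest.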

Prothrombin (Bos taurus), sequence (P00735 whole entry, looked up): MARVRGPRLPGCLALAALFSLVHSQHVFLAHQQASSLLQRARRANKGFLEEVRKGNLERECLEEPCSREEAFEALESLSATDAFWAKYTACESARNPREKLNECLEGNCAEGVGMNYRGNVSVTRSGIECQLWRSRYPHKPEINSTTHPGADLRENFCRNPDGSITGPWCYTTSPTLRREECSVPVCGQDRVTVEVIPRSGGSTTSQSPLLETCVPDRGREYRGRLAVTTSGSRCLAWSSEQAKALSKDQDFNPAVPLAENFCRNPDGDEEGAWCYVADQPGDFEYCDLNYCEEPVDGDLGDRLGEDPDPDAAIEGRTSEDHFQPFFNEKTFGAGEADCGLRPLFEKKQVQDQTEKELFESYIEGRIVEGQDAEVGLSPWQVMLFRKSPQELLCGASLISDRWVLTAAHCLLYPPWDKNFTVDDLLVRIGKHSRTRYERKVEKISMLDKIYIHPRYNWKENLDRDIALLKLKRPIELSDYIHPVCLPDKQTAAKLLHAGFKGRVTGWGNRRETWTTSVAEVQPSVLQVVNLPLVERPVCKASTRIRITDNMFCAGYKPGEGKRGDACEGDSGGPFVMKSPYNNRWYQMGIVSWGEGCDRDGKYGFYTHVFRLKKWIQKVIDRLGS

The assay has as its target Prothrombin (Bos taurus) (UniProt P00735). As to the kind of experiment: bovine thrombin protease inhibition, confirmation, counter-screen for Rpn11 inhibitor project, biochemical, fluorescence polarization, single concentration (AID 602333).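 Further: plate controls were thrombin with DMSO for no effect and buffer wells lacking thrombin for full effect.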 The following applies: bovine thrombin cleavage of Ub4-pepOG, at 20 µM, hits give high values.
For the compound `CCN1C(=O)C(=Cc2c(C)n(CC(=O)NCC3CCCO3)c3ccccc23)C(=O)N(CC)C1=S` (stereo not drawn), the inhibition was 53.3% (active). Under `O=c1[nH]c(=O)n(Cc2ccccc2)c(O)c1/C=N/Nc1c(F)c(F)c(F)c(F)c1F` stands 12.8%; under `Cc1cccc(N2C(=O)NC(=O)/C(=C\c3cnn(-c4ccccc4)c3)C2=O)c1`, 6.14%.

As usually defined, the inhibition is the share of the control response that was lost under treatment.
